Results filed as inconclusive are left out. Activity calls are given as the source filed them. How the source made its calls: active means hit-call score of the fitted dose curve at least 0.9, where 1 is the maximum; inconclusive means response in the unintended direction; inactive means score below 0.9.
Each compound was assayed against human Peroxisome Proliferator-activated Receptor alpha (PPARa), PPARA (gene 5465) (UniProt Q07869) (assay: ERF_US_NR_hPPARA: Eurofins (ERF) Nuclear Receptor (NR) Cell Based Protein-Protein Interaction LeadHunter Assay for human Peroxisome Proliferator-activated Receptor alpha (PPARa) Agonism).
Chain of human Peroxisome Proliferator-activated Receptor alpha (PPARa), PPARA (gene 5465) (Q07869 whole entry, looked up): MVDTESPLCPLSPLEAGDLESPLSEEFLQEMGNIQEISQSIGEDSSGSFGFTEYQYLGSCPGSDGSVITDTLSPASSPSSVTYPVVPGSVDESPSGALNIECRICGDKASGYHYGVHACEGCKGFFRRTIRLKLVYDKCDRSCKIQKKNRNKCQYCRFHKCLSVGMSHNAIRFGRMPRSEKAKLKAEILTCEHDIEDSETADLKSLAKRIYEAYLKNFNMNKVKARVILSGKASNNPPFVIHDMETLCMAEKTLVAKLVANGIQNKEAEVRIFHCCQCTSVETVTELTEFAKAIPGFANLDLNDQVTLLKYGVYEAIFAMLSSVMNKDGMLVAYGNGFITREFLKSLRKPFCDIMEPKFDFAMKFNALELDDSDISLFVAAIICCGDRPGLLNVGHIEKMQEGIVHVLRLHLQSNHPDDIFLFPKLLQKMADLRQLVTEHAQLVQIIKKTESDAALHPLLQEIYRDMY
Protocol: ERF_US_NR_hPPARA is a cell-based, single-readout assay that uses extracted gene-proteins […]. Measurements were taken 5 hours after chemical dosing in a 384-well plate. See PPARalpha Human NHR Cell Based Agonist Protein-Protein Interaction Assay, DiscoverX.ERF_US_NR_hPPARA is an assay component calculated from theERF_US_NR_hPPARA assay. It is designed to measure radioligand binding using a type of binding reporter as detected by scintillation counting with radiometry technology.Data from the assay component ERF_US_NR_hPPARA was analyzed at the assay endpoint, ERF_US_NR_hPPARA, in the positive analysis fitting direction relative to DMSO as the negative control and baseline of activity. Using a type of binding reporter, gain-of-signal activity can be used to understand changes in binding as they relate to gene PPARA. To generalize the intended target to other relatable targets, this assay endpoint is annotated to the nuclear receptor intended target family, where the subfamily is non-steroidal.
Cells were seeded in a total volume of 20 uL into white walled, 384-well microplates and incubated at 37C overnight prior to testing.Briefly, intermediate dilution of sample stocks was performed to generate 5X sample in assay buffer. 5 uL of 5X sample was added to cells and incubated at 37C for 300 minutes. Final assay vehicle concentration was 1%. The results are expressed as a percent efficacy of the control ligand.
For `CN(CCOc1ccc(CC2SC(=O)NC2=O)cc1)c1ccccn1` (centres undefined), the outcome was “inactive”.
In the case of `O=C(O)C(F)(F)C(F)(F)C(F)(F)C(F)(F)C(F)(F)C(F)(F)C(F)(F)F`, the outcome is reported as “inactive”.
In the case of `O=C(O)C(F)(F)OC(F)(F)C(F)(F)OC(F)(F)F`, the outcome is reported as “inactive”.
With `CC(C)(Oc1ccc(C(=O)c2ccc(Cl)cc2)cc1)C(=O)O` the AC50 was 50 µM (active).
For `O=C(O)C(F)(F)C(F)(F)C(F)(F)C(F)(F)C(F)(F)C(F)(F)C(F)(F)C(F)(F)Cl`, the outcome was “inactive”.
For `O=C(O)C(F)(F)C(F)(F)C(F)(F)C(F)(F)C(F)(F)C(F)(F)C(F)F`, the outcome was “inactive”.
In the case of `O=C(CC(=O)C(F)(F)C(F)(F)C(F)(F)F)c1cccs1`, the AC50 is reported as 12.6 µM (active).
In the case of `O=S(=O)(O)C(F)(F)C(F)(F)C(F)(F)C(F)(F)C(F)(F)C(F)(F)F`, the outcome is reported as “inactive”.
In the case of `O=S(=O)(O)C(F)(F)C(F)(F)C(F)(F)C(F)(F)C(F)(F)C(F)(F)C(F)(F)C(F)(F)F`, the outcome is reported as “inactive”.

Reference: PubChem BioAssay AID2284384 (EPA ToxCast)
